Results taken from PubChem BioAssay AID1159580 (chemical genetic matrix, 2015).
Where “and” joins values, the source holds several entries; their conditions need not be identical. Equal values may be shown once. Screen size: about 5,500 compounds; about 2,000 (36%) were called active. Inconclusive results (about 18%) are left out. Cut-off read from the data, not from the text of the source: active = normalized growth mostly below about 0.91 (no sharp cut-off); inconclusive = no clear call, values can overlap the other calls; inactive = mostly above about 0.92. The list shows a part of the results.

Assay: chemical genetic growth profiling, strain panel (AID 1159580);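 note: tested at 20 µM; growth read once vehicle control cultures reached saturation at 30 °C; 1 = growth at the plate median or of vehicle wells; lower values mean less growth of the strain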
Conditions: S. cerevisiae deletion strains, growth OD

Measured: normalized growth

CCCNC(C)C(=O)Nc1ccccc1C (stereo not given)
inactive: locus YAL013W, strain DEP1, hits give low values 1.01 | locus YAL021C, strain ccr4, hits give low values 1.01 | locus YAL026C, strain drs2, hits give low values 1.01 | locus YAL030W, strain snc1, hits give low values 0.995 | locus YAL040C, strain CLN3, hits give low values 1.07 | locus YBL061C, strain skt5, hits give low values 1.01 | locus YBR009C, strain hhf1, hits give low values 1.01 | locus YBR021W, strain FUR4, hits give low values 1.01 | locus YBR023C, strain chs3, hits give low values 1 | locus YBR171W, strain sec66, hits give low values 1.01 | locus YBR229C, strain ROT2, hits give low values 1.01 | locus YBR231C, strain swc5, hits give low values 1.01 | locus YBR279W, strain paf1, hits give low values 1.01 | locus YCL011C, strain gbp2, hits give low values 0.999 | locus YCL016C, strain dcc1, hits give low values 1.01 | locus YCL029C, strain bik1, hits give low values 1 | locus YCL061C, strain MRC1 (second series), hits give low values 1.01 | locus YCL061C, strain MRC1, hits give low values 0.997 | locus YCL069W, strain vba3, hits give low values 1.01 | locus YCR088W, strain abp1, hits give low values 1.01 | locus YDL005C, strain med2, hits give low values 1 | locus YDL035C, strain GPR1, hits give low values 1.01 | locus YDL040C, strain nat1, hits give low values 1.01 | locus YDL074C, strain BRE1, hits give low values 1.02 | locus YDL101C, strain DUN1, hits give low values 1.02 | locus YDL134C, strain PPH21, hits give low values 1.01 | locus YDL185W, strain tfp1, hits give low values 0.997 | locus YDL192W, strain arf1, hits give low values 0.996 | locus YDR001C, strain nth1, hits give low values 1 | locus YDR069C, strain doa4, hits give low values 1.02 | locus YDR101C, strain arx1, hits give low values 1 | locus YDR137W, strain rgp1, hits give low values 1.03 | locus YDR150W, strain NUM1, hits give low values 1.01 | locus YDR159W, strain sac3, hits give low values 1 | locus YDR162C, strain NBP2, hits give low values 1.01 | locus YDR195W, strain ref2 1.01 | locus YDR297W, strain sur2, hits give low values 1 | locus YDR318W, strain mcm21, hits give low values 0.998 | locus YDR334W, strain swr1, hits give low values 0.998 | locus YDR335W, strain msn5, hits give low values 1.01 | locus YDR363W, strain ESC2, hits give low values 1.05 | locus YDR388W, hits give low values 0.99 | locus YDR392W, strain spt3, hits give low values 1.01 | locus YDR502C, strain sam2, hits give low values 0.991 | locus YEL003W, strain gim4, hits give low values 0.998 | locus YEL037C, strain rad23, hits give low values 0.994 | locus YEL061C, strain CIN8 (second series), hits give low values 1.01 | locus YEL061C, strain CIN8, hits give low values 1.01 | locus YER002W, strain NOP16, hits give low values 0.995 | locus YER015W, strain faa2, hits give low values 0.984 | locus YER016W, strain bim1, hits give low values 0.999 | locus YER110C, hits give low values 0.991 | locus YER111C, strain swi4, hits give low values 1 | locus YER155C, strain BEM2 (second series), hits give low values 1.01 | locus YER155C, strain BEM2, hits give low values 1.01 | locus YER167W, strain BCK2, hits give low values 1 | locus YFR010W, strain ubp6, hits give low values 0.992 | locus YGL078C, strain dbp3, hits give low values 0.987 | locus YGL086W, strain mad1, hits give low values 0.993 | locus YGL167C, strain pmr1, hits give low values 1.01 | locus YGL173C, strain kem1, hits give low values 1 | locus YGL227W, strain vid30, hits give low values 1 | locus YGL240W, strain doc1, hits give low values 1.01 | locus YGL248W, strain PDE1, hits give low values 1.02 | locus YGL253W, strain hxk2, hits give low values 1.01 | locus YGR078C, strain PAC10, hits give low values 1 | locus YGR135W, strain pre9, hits give low values 0.957 | locus YGR229C, strain SMI1, hits give low values 0.99 and 1.01 | locus YGR252W, strain gcn5, hits give low values 0.911 | locus YHR013C, strain ard1, hits give low values 1.01 | locus YHR027C, strain rpn1, hits give low values 1.01 | locus YHR030C, strain SLT2, hits give low values 1.01 and 1.04 | locus YHR079C, strain IRE1 (second series), hits give low values 1.01 | locus YHR079C, strain IRE1, hits give low values 1.06 | locus YHR094C, strain hxt1, hits give low values 0.982 | locus YHR129C, strain ARP1, hits give low values 1.01 | locus YHR142W, strain chs7, hits give low values 1 | locus YHR200W, strain rpn10, hits give low values 0.999 | locus YIL066C, strain RNR3, hits give low values 1.02 | locus YIL073C, strain SPO22, hits give low values 0.989 | locus YIL125W, strain kgd1, hits give low values 0.981 | locus YIR030C, strain dcg1, hits give low values 0.994 | locus YJL092W, strain hpr5, hits give low values 1 | locus YJL095W, strain BCK1 (second series), hits give low values 1.01 | locus YJL095W, strain BCK1, hits give low values 1.02 and 1.05 | locus YJL115W, strain asf1, hits give low values 1.01 | locus YJL129C, strain trk1, hits give low values 1.01 | locus YJL134W, strain LCB3, hits give low values 1.01 | locus YJL154C, strain vps35, hits give low values 1 | locus YJL164C, strain tpk1, hits give low values 0.958 | locus YJL166W, strain qcr8, hits give low values 0.999 | locus YJL168C, strain set2, hits give low values 0.991 | locus YJL187C, strain SWE1 (second series), hits give low values 1.02 | locus YJL187C, strain SWE1, hits give low values 0.999 | locus YJR043C, strain POL32, hits give low values 1
